According to PubChem BioAssay (NCI):
This is part of a sample that, as a whole, favours compounds with a hit. Of some 83,000 tested, about 20% had one in any assay.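 Interpretation: 100, growth as untreated; towards 0, rising growth inhibition; 0, no net growth; 0 to -100, cell death. Compounds scoring below 10 were considered active.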 Activity calls are given as the source filed them.

Test system: U251 CNS
Assay: NCI-60 one-dose screen, 48 h (100 = growth as untreated, 0 = no growth, -100 = all killed)
Settings: 10 µM unless noted
Experimental: Growth inhibition of the U251 human tumor cell line is measured as a screen for anti-cancer activity. Cells are grown in 96 well plates and exposed to the test compound for 48 hours. Compounds are tested at a single concentration, which is 10^-5 M for most compounds. The reported endpoint is percent growth (GI% or GIPRCNT), where numbers from 0 - 100% represent growth inhibition, and numbers from -100% - 0 represent cell death. For example, a value of 40 represents 60% growth inhibition. A value of 0 means no net growth occurred over the course of the experiment. A value of -40 indicates 40% of cells at the beginning of the experiment died by the end of the experiment. A value of -100 means all cells are dead at the end of the experiment.
NCI-60 Human Tumor Cell Lines Screen was performed using the standard one-dose NCI protocol, which is described in more detail at https://dtp.cancer.gov/discovery_development/nci-60/default.htm.
Compounds with GIPRCNT values below 10 were considered active. Activity score was based on GIPRCNT using the following formula: […]
Score is 0 for GIPRCNT values of 100 or above, 50 for GIPRCNT values of 0, and 100 for GIPRCNT values of -100.

Row | SMILES | growth
1 | CN[C@]1(c2ccccc2Cl)CCCC[C@H]1NCCCN1CCN(C)CC1 | 103% (inactive)
2 | COc1cc(C=Nc2cccc(Br)c2)ccc1N(CCCl)CCCl | 73% (inactive)
3 | CC[C@H](C)[C@H](NC(=O)[C@H]1CCCCN1C)C(=O)N(C)[C@H](C[C@@H](OC(C)=O)c1cccc(C(=O)N[C@@H](Cc2ccccc2)C[C@H](C)C(=O)O)n1)C(C)C | 13.6% (inactive)
4 | C[C@]12CCc3sc(NCCc4ccccc4)nc3C1=CC[C@@H]1[C@@H]2CC[C@]2(C)C(=O)CC[C@@H]12 | 60.1% (inactive)
5 | COc1ccc(O)c(CNC(=O)CN2CCCC2=O)c1 | 103% (inactive)
6 | CN[C@@]1(c2ccccc2Cl)CCCC[C@@H]1NCC1CCCO1 (stereo not given in full) | 98.2% (inactive)
7 | COC(=O)[C@@H](C)C[C@H](Cc1ccccc1)NC(=O)c1csc([C@@H](C[C@H](C(C)C)N(C)C(=O)[C@@H](NC(=O)[C@H]2CCCCN2C)C(C(F)(F)F)C(F)(F)F)OC(C)=O)n1 | 3.74% (active)
8 | CC[C@H](C)[C@H](NC(=O)[C@H]1CCCCN1C)C(=O)N(C)[C@H](C[C@@H](OC(C)=O)c1nc(C(=O)NC23CC(C(=O)OC)(C2)C3)cs1)C(C)C | 6.7% (active)
9 | COc1ccc(S(=O)(=O)Nc2c(/C=C\c3cc(OC)c(OC)c(OC)c3)ccc(OC)c2O)cc1OC | 12.9% (inactive)
10 | [Cl][Hg][c]1cc[c]([Hg][Cl])o1 | -40.8% (active)
11 | COc1cc(/C=C/[N+](=O)[O-])cc(OC)c1 | -50.9% (active)
12 | CC[C@H](C)[C@H](NC(=O)[C@H]1CCCCN1C)C(=O)N(C)[C@H](CC(=O)c1nc(C(=O)N[C@@H](Cc2ccccc2)C[C@H](C)C(=O)O)cs1)C(C)C | 45.9% (inactive)
13 | C=C(C)[C@@]12OC3(/C=C/C=C/CCCCC)O[C@@H]1[C@@H]1[C@@H]4O[C@]4(CO)[C@@H](O)[C@]4(O)C(=O)C(C)=C[C@H]4[C@@]1(O3)[C@H](C)[C@H]2OC(=O)c1ccccc1 | 53.2% (inactive)
14 | Cc1cc(N(CCCl)CCCl)ccc1C=Nc1ccc(-c2csc(Cc3ccccc3)n2)cc1 | 62.7% (inactive)
15 | COC(=O)CC[C@H](Cc1ccccc1)NC(=O)c1csc([C@@H](C[C@H](C(C)C)N(C)C(=O)[C@@H](NC(=O)[C@H]2CCCCN2C)C(C)C)OC(C)=O)n1 | 12.5% (inactive)
16 | COC(=O)[C@@H](C[C@H](Cc1ccccc1)NC(=O)c1csc([C@@H](C[C@H](C(C)C)N(C)C(=O)[C@@H](NC(=O)[C@H]2CCCCN2C)C(C)C)OC(C)=O)n1)NC(=O)OCc1ccccc1 | 6.82% [9.5 µM] (active)
17 | CCN(CCO)C(Cc1ccccc1)c1ccccc1 (stereo not given) | 115% (inactive)
18 | CCOC(=S)S[C@H]1C[C@@H]2[C@H](CC[C@]3(C)C(=O)CC[C@@H]23)[C@@]2(C)CCC(=O)C=C12 | 102% (inactive)
19 | CCOC(=O)CCN(C)C1=Nc2ccc(Cl)cc2C(c2ccccc2)=[N+]([O-])C1 | 100% (inactive)
20 | O=C(CCCCCNC1=CC(=O)c2ccccc2C1=O)NCCC[Te]c1ccccc1 | -8.56% (active)

Row | SMILES | growth
21 | CC[C@H](C)[C@H](NC(=O)[C@H]1CCCCN1C)C(=O)N(C)[C@H](C[C@@H](O)c1nc(C(=O)N[C@@H](Cc2ccccc2)C[C@H](C)C(=O)O)cs1)C(C)C | 52.9% (inactive)
22 | COc1cc(/C=C\c2cc(OC)c(OC)c(OC)c2)cc(N/C=C\C(=O)c2cc(OC)c(OC)c(OC)c2)c1OC | 31% (inactive)
23 | NC(=O)CNc1ccc([As]=[As]c2ccc(NCC(N)=O)cc2)cc1 (stereo not given) | 12% (inactive)
24 | [Au+].[N-]=C=O.c1ccc(CN2[CH-]N(Cc3ccccc3)C(c3ccccc3)=C2c2ccccc2)cc1 | 47.8% (inactive)
25 | COc1cccc(C=NC(Cc2cnc[nH]2)C(=O)O)c1O (stereo not given) | 102% (inactive)
26 | COc1ccc(C(=O)c2sc3nc4c(cc3c2N)N2CCC4CC2)cc1OC | 84.9% (inactive)
27 | COc1cc2c(cc1OCCCCCn1c(-c3ccco3)nc3ccccc31)N=C[C@@H]1CCCN1C2=O | 8.03% (active)
28 | CCCCNC(c1ccc(Cl)cc1)C(O)c1ccc(Cl)cc1 (stereo not given) | 6.63% (active)
29 | CCC(CC)CC1(C)CC2(C)CCOC2OO1 (stereo not given) | 102% (inactive)
30 | COC(=O)[C@@]1(C)CC[C@]2(C)CC[C@]3(C)C4=CC=C5C(=CC(=O)C(O)=C5C)[C@]4(C)CC[C@@]3(C)[C@@H]2C1 | -97.4% (active)
31 | C/C1=C/C(=O)O[C@@H]2C[C@@H](CC[C@H](C)/C=C\C=C\CC1)O[C@@](O)([C@@H]1CSC(=O)N1CO)C2 | 5.44% (active)
32 | CCOP(=O)(Nc1ccc2c(c1)/C(=N/NC(N)=S)c1ccccc1-2)OCC | 94.8% (inactive)
33 | CC(C)(C)C(=O)OCOP(=O)(OCOC(=O)C(C)(C)C)C1CCCN(O)C1=O (stereo not given) | 2.06% (active)
34 | COC(=O)[C@@H](C)C[C@H](Cc1ccccc1)NC(=O)c1csc([C@@H](C[C@H](C(C)C)N(C)C(=O)C2(NC(=O)[C@H]3CCCCN3C)CC2)OC(C)=O)n1 | 4.91% (active)
35 | CN(C)CC(C(=O)Cc1ccccc1)c1ccccc1 (stereo not given) | 110% (inactive)
36 | Brc1ccc2c(c1)c(-c1nc(-c3c[nH]c4ncccc34)cs1)cn2CCN1CCCCC1 | 42% (inactive)
37 | CC(=O)O[C@H]1CC[C@@]2(C)C(=CC[C@H]3[C@@H]4C[C@@H](N5CC5)[C@H](C(C)=O)[C@@]4(C)CC[C@@H]32)C1 | 91.5% (inactive)
38 | COC(=O)[C@@H](C)C[C@H](Cc1ccccc1)NC(=O)c1nc([C@@H](C[C@H](C(C)C)N(C)C(=O)[C@@H](NC(=O)[C@H]2CCCCN2C)C(C)C)OC(C)=O)sc1C(C)C | 6.19% (active)
39 | NC(N)=N/N=C\c1c[nH]c2ccc(Br)cc12 | 32.9% (inactive)
40 | COC1=CC(=O)O[C@@H](/C=C/c2ccc3c(c2)OCO3)C1 | 97.9% (inactive)
